# Data: PubChem BioAssay AID743279 (National Center for Advancing Translational Sciences (NCATS), 2014)
# The whole screen tested about 360,000 compounds, of which about 17,000 (4.7%) were called active. Another 5% or so got no clear call; they are omitted. What follows is part of a selection rich in actives, with near analogues and random picks from the rest. A number with no mark means an inactive call. Rule as the data show it: active = activity change below about -50%; inconclusive = mostly about -30% to -49%; inactive = weaker than that.
# Experiment: qHTS for Inhibitors of Inflammasome Signaling: IL-1-beta AlphaLISA Primary Screen
# Conditions: THP-1 LPS/ATP IL-1B secretion, 16 h; at 57.5 µM, active compounds read low
# Method in brief: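 THP-1 cells pretreated 1 hr with compounds (up to 57.5 uM final), then stimulated with LPS (250 ng/mL final) plus ATP (1.25 mM final); secreted IL-1B measured by AlphaLISA after 16 hr, decreased signal indicating inhibition.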
# % is scaled to controls: 0 for no effect and ±100 for the full control effect.
row,Compound,activity change
1,CSc1ncnc2c1ncn2CCCNCC(C)c1ccccc1 (stereo not drawn),17.6%
2,COc1ccc(C(=O)Nc2ccc3nc(N4CCCCC4)cc(C)c3c2)cc1OC,30.7%
3,O=C(NC1CCCC1)C1c2ccccc2OCC(=O)N1CC(F)(F)F (stereo not drawn),35.1%
4,Cc1ccc2cccc(OCCCOc3ccccc3CO)c2n1,-5.38%
5,CCc1ccccc1NC(=O)CSc1nnc([C@@H](NC(=O)OC(C)(C)C)C(C)CC)o1 (stereo partly drawn),9.72%
6,CC(C)CC(=O)Nc1ccc(Cc2ccncc2)cc1,-7.35%
7,Cc1ccc(S(=O)(=O)C2C(=O)NC3(C)CC2c2ccccc2O3)cc1 (stereo not drawn),12.4%
8,COc1ccc2c(c1)C(=O)Nc1cc(Cl)ccc1N2,-52.1% (active)
9,CC1CCc2[nH]c3ccc(C(=O)N(C)CC(=O)Nc4cccc(F)c4)cc3c2C1 (stereo not drawn),-74.7% (active)
10,COc1cc(S(=O)(=O)N(Cc2cccs2)C2CC2)ccc1-n1cnnn1,0%
11,CC(=O)c1c(C)[nH]c(C(=O)OCC(=O)Nc2c(C)n(C)n(-c3ccccc3)c2=O)c1C,30.6%
12,CCC(C)c1ccccc1NC(=O)CN(C)CC(=O)Nc1ccccc1SC (stereo not drawn),-1.52%
13,CC(O)(c1cccc(F)c1)c1nc(-c2ccc3c(c2)OCO3)cs1 (stereo not drawn),16%
14,NC1=NC(=O)S/C1=C\c1ccc(O)cc1,-9.74%
15,COc1ccc(COC(=O)NC(C(=O)O)c2ccccc2)cc1 (stereo not drawn),7.03%
16,Cn1nccc1NC(=O)Nc1ccc(OC(F)(F)F)cc1,1.91%
17,COc1ccc(-c2oc3ncn(Cc4ccco4)c(=N)c3c2-c2ccc(OC)cc2)cc1,-65.2% (active)
18,CC1CCCN(C(=O)Cn2c(=O)oc3cc(S(=O)(=O)N4CCCCC4C)ccc32)C1 (stereo not drawn),11.7%
19,O=S(=O)(Cc1cc(Sc2ccccc2)nc(-c2ccccc2)n1)c1ccccc1,0%
20,CC(C)=CCc1ccc(O)c(=O)cc1C(C)C,1.89%
21,Cc1ccc(NS(=O)(=O)c2ccc(C(C)(C)C)cc2)cn1,1.59%
22,NC1=NOC(=O)C1C1CCCCC1 (stereo not drawn),-14.1%
23,CC1(C(=O)NCc2ccccc2)CSCC(=O)N1CCCn1ccnc1 (stereo not drawn),-3.98%
24,COc1ccc(-c2nnc(SC(C)C(=O)NC3CC3)o2)cc1 (stereo not drawn),-5.66%

row,Compound,activity change
1,CC(=O)NC(NC(=S)Nc1c(C)n(C)n(-c2ccccc2)c1=O)C(Cl)(Cl)Cl (stereo not drawn),0%
2,Cc1ccc(OCCNC(=O)c2cccc(S(=O)(=O)N3CCN(Cc4ccccc4)CC3)c2)cc1,-14.6%
3,COc1ccc(Cc2nnc(NC(=O)c3ccc(OC)cc3OC)s2)cc1,-81.7% (active)
4,Cc1cc(C)c(NC(=O)C[N+](C)(C)CC(O)COc2cccc3ccccc23)c(C)c1 (stereo not drawn),-86% (active)
5,COCCCn1c(C(=O)NC2CCCCC2)cc2c(=O)n3cccc(C)c3nc21,-7.13%
6,Cc1cc(-n2nc(C)cc2C)n2nc(C)c(-c3ccccc3)c2n1,-4.92%
7,O=C(COC(=O)c1cc(-c2cccs2)nn1-c1ccccc1)Nc1cc([N+](=O)[O-])ccc1Cl,21.3%
8,OC[C@@H]1CN(C2CCCC2)C[C@H](n2cnc3c(NC4CCC4)ncnc32)O1,5.5%
9,COc1ccc(C/C(N)=N/OC(=O)c2ccco2)cc1OC,9.63%
10,COc1ccc(C(=O)CC(=O)c2ccc(C)cc2)c(O)c1,-20.9%
11,Cc1nnc(NC(=O)CCCOc2ccccc2)s1,19.1%
12,COc1ccc(-c2cc(NC=O)c3ncc(-c4ccccc4)n3c2)cc1OC,-59.3% (active)
13,Cc1nc(-c2ccccc2)sc1C(=O)/C=C/c1ccccc1,-84.3% (active)
14,FC(F)(F)Oc1ccccc1C(c1nnnn1C1CCCCC1)N1CCN(C/C=C/c2ccccc2)CC1 (stereo not drawn),-26.5%
15,COc1ccc(CCNC(=O)COc2cc(C)cc3oc(=O)c(C)c(C)c23)cc1OC,-1.44%
16,CCN(CC)C(=O)C1=C(C)N(Cc2ccccc2)C(=O)C(CC(=O)NC(c2ccccc2)c2ccccc2)C1 (stereo not drawn),-15.6%
17,COc1ccc(OCc2cc(C(=O)N3CCCC3)no2)c2ccccc12,0%
18,O=C(Nc1ccccc1Cl)/C(Cl)=C(\Cl)S(=O)c1ccccc1 (stereo not drawn),-103% (active)
19,O=c1[nH]c(=S)[nH]c(O)c1/C=C1\C=Nc2ccccc21,-3.38%
20,COc1ccc(NC(=O)C(=O)NCC(=O)Nc2cccc(C(F)(F)F)c2)cc1,10.7%
21,O=C(Cn1ccc2cc(S(=O)(=O)N3CCCC3)ccc21)NCc1ccccc1,14.2%
22,CCN(C[C@H]1N[C@@](Cc2ccccc2)(C(=O)OC)[C@H]2C(=O)N(Cc3ccccc3)C(=O)[C@@H]12)C(=O)c1ccc(C)cc1,-54.1% (active)
23,COC(=O)C[C@H]1C=C[C@H](NC(=O)c2ccc(F)cc2)[C@@H](CO)O1,-9.5%
24,COc1ccc(C(=O)OCC(=O)Nc2cc(C)on2)cc1F,10.7%
